Consider 67 compounds from the antibiotic and cytotoxicity screens of Wong et al. (2023).

Each structure is given as a SMILES string. The whole screen tested about 39,000 compounds, of which about 3,300 (8.5%) were called active. Shown is part of a subset that was picked to be rich in actives.

In this test the test system is HepG2. Description: cytotoxicity call (relative viability < 0.9). Conditions: 10 µM.
On to `C[C@@H]1CCCCO[C@@H](CN(C)S(=O)(=O)c2ccc(Cl)cc2)[C@@H](C)CN([C@H](C)CO)C(=O)c2cc(NC(=O)Nc3ccc(F)cc3)ccc2O1`, for which the cytotoxicity call is “inactive”.

As for `O=C(N[C@@H](c1ccc(-c2ccccc2)cc1)c1cnccn1)C1CCN(Cc2ccc(Oc3ccccc3)cc2)CC1`, the cytotoxicity call was “active”.

For `C[C@H](CO)N1C[C@H](C)[C@@H](CN(C)C(=O)c2cc(Cl)cc(Cl)c2)OCc2ccccc2-c2c(n(C)c3ccccc23)C1=O`, the cytotoxicity call was “active”.

As to `CC(C)NC(=O)N(C)C[C@H]1Oc2c(NS(=O)(=O)c3ccc(F)cc3)cccc2C(=O)N([C@H](C)CO)C[C@H]1C`, the cytotoxicity call was “inactive”.

With `C[C@H](CO)N1C[C@H](C)[C@@H](CN(C)S(=O)(=O)c2ccc(Cl)cc2)Oc2ccc(NC(=O)Nc3cccc4ccccc34)cc2CC1=O`, the cytotoxicity call is “inactive”.

`C[C@@H]1CN([C@H](C)CO)C(=O)Cc2cc(NC(=O)Cc3ccccc3)ccc2O[C@@H]1CN(C)S(=O)(=O)c1ccccc1`: the cytotoxicity call is “inactive”.

For `C[C@@H]1CCCCO[C@H](CN(C)Cc2ccc(C(=O)O)cc2)[C@@H](C)CN([C@H](C)CO)C(=O)c2cc(NS(=O)(=O)c3ccccc3)ccc2O1`, the cytotoxicity call was “inactive”.

On to `COc1ccc(S(=O)(=O)N(C)C[C@H]2Oc3c(NS(=O)(=O)c4ccc(C)cc4)cccc3C(=O)N([C@@H](C)CO)C[C@@H]2C)cc1`, for which the cytotoxicity call is “inactive”.

`COc1ccc(S(=O)(=O)Nc2ccc3c(c2)CC(=O)N([C@@H](C)CO)C[C@@H](C)[C@@H](CN(C)Cc2ccc(-c4ccccc4)cc2)O3)cc1`: the cytotoxicity call was “inactive”.

Turning to `Cc1n[nH]c(C)c1N`, the cytotoxicity call is “inactive”.

Consider `C[C@@H]1CCCCO[C@H](CN(C)C(=O)Nc2ccc(F)cc2)[C@H](C)CN([C@@H](C)CO)C(=O)c2cc(NC(=O)CCC(F)(F)F)ccc2O1`, for which the cytotoxicity call was “inactive”.

Turning to `C[C@H](CO)N1C[C@H](C)[C@H](CN(C)Cc2ccc(Cl)c(Cl)c2)Oc2ccc(NS(=O)(=O)c3ccc(Cl)cc3)cc2C1=O`, the cytotoxicity call is “active”.

`C[C@@H]1CN([C@@H](C)CO)C(=O)Cc2cc(NC(=O)Nc3cccc4ccccc34)ccc2O[C@@H]1CN(C)S(=O)(=O)c1ccc(F)cc1`: the cytotoxicity call was “inactive”.

On to `C[C@H]1CN([C@@H](C)CO)C(=O)c2cc(C#CCN(C)C)cnc2O[C@@H]1CN(C)C(=O)Nc1cc(F)ccc1F`, for which the cytotoxicity call is “inactive”.

For the compound `C[C@@H]1CCCCO[C@H](CN(C)S(=O)(=O)c2cccs2)[C@H](C)CN([C@@H](C)CO)C(=O)c2cc(NS(=O)(=O)c3ccc(Cl)cc3)ccc2O1`, the cytotoxicity call was “active”.

With `C[C@@H]1CN([C@@H](C)CO)C(=O)c2cccc(NS(C)(=O)=O)c2O[C@@H]1CN(C)S(=O)(=O)c1ccc(Cl)cc1`, the cytotoxicity call is “inactive”.

As to `COc1cccc(S(=O)(=O)N(C)C[C@H]2Oc3ncc(C#CCC(C)C)cc3C(=O)N([C@H](C)CO)C[C@H]2C)c1`, the cytotoxicity call is “inactive”.

Regarding `COC1=CC(=O)CC(C)C12Oc1c(Cl)c(OC)cc(OC)c1C2=O` (stereo not drawn), the cytotoxicity call was “active”.

Consider `Cc1cc(C(=O)Nc2cccc3c2O[C@H](CN(C)Cc2ccccc2)[C@H](C)CN([C@@H](C)CO)C3=O)n(C)n1`, for which the cytotoxicity call is “inactive”.

As to `Cc1ccc(S(=O)(=O)N(C)C[C@H]2Oc3c(NS(C)(=O)=O)cccc3C(=O)N([C@H](C)CO)C[C@@H]2C)cc1`, the cytotoxicity call is “inactive”.

With `C[C@H](CO)N1C[C@H](C)[C@@H](CN(C)Cc2ccc(Cl)c(Cl)c2)OCCCC[C@H](C)Oc2ccc(NC(=O)CCC(F)(F)F)cc2C1=O`, the cytotoxicity call was “inactive”.

Turning to `COC(=O)CN(C)c1nnc(N)s1`, the cytotoxicity call is “inactive”.

For `C[C@@H]1CN([C@@H](C)CO)S(=O)(=O)c2ccc(C#Cc3ccncc3)cc2O[C@@H]1CN(C)S(=O)(=O)c1ccccc1`, the cytotoxicity call is “active”.

Turning to `Cc1noc(C)c1S(=O)(=O)Nc1ccc2c(c1)CC(=O)N([C@H](C)CO)C[C@@H](C)[C@H](CN(C)Cc1ccc(-c3ccccc3)cc1)O2`, the cytotoxicity call is “inactive”.

Consider `C[C@H](CO)N1C[C@H](C)[C@H](CN(C)C(=O)Nc2ccc(C(F)(F)F)cc2)Oc2ccc(NC(=O)C3CCCCC3)cc2CC1=O`, for which the cytotoxicity call is “inactive”.

Regarding `COc1ccc([C@H]([C@@H](O)Cc2ccccc2)N(C[C@H](/C=C/c2ccccc2)NC(=O)C(Cl)(Cl)Cl)[C@@H](Cc2ccccc2)C(OC)OC)cc1`, the cytotoxicity call is “inactive”.

`C[C@H](CO)N1C[C@H](C)[C@H](CN(C)S(=O)(=O)c2ccc(Cl)cc2)OCCCC[C@H](C)Oc2ccc(NC(=O)c3ccccc3)cc2C1=O`: the cytotoxicity call was “inactive”.

As for `C[C@H]1CCCn2nncc2COCCNC1=O`, the cytotoxicity call was “inactive”.

With `CCCC[C@@H](C)/C=C(C)/C=C(\C)C(=O)NC1=C[C@@](O)(/C=C/C=C/C=C/C(=O)NC2C(=O)CCC2=O)[C@@H]2O[C@@H]2C1=O`, the cytotoxicity call was “active”.

On to `C[C@@H]1CCCCO[C@@H](CN(C)C(=O)C2CCCCC2)[C@@H](C)CN([C@@H](C)CO)C(=O)c2cc(NC(=O)NC3CCCCC3)ccc2O1`, for which the cytotoxicity call was “inactive”.

For `O=C1O[C@H](c2ccccc2)[C@H](c2ccccc2)N2[C@H]1[C@@H](C(=O)O)[C@]1(C(=O)Nc3ccc(Cl)cc31)[C@H]2c1ccc(F)cc1`, the cytotoxicity call is “inactive”.

As for `CCSc1nc(-c2ccc(C)cc2)cc(C(F)(F)F)c1C#N`, the cytotoxicity call was “inactive”.

In the case of `COc1ccc(CN(CCN(C)C)c2ncccn2)cc1.Cl`, the cytotoxicity call is “inactive”.

For the compound `OCc1cc(O)c2c(O)c3c(O)cccc3c(O[C@@H]3O[C@H](CO)[C@@H](O)[C@H](O)[C@H]3O)c2c1`, the cytotoxicity call was “active”.

Turning to `COc1ccc(NC(=O)N(C)C[C@@H]2Oc3ncc(C#C[C@@H](C)O)cc3C(=O)N([C@@H](C)CO)C[C@@H]2C)cc1`, the cytotoxicity call is “inactive”.

Turning to `CC[C@@H](C)NCCCCOc1ccc(Cl)cc1C(C)(C)C`, the cytotoxicity call is “active”.

Consider `C[C@H](CO)N1C[C@H](C)[C@H](CN(C)Cc2ccccc2)Oc2ccc(NC(=O)CCCN(C)C)cc2C1=O`, for which the cytotoxicity call is “inactive”.

Take `COc1cc2c(cc1OC)[C@@]13ON=C(c4ccc(OCCOC(=O)NCCCCCC(=O)NO)cc4)[C@@H]1CCN3CC2`: the cytotoxicity call is “inactive”.

As for `COC(=O)C=Cc1cc(OC)c(OC)c(OC)c1`, the cytotoxicity call was “inactive”.

With `C[C@@H]1CN([C@H](C)CO)C(=O)CCCn2cc(nn2)CO[C@H]1CN(C)Cc1cccc2c1OCCCO2`, the cytotoxicity call was “inactive”.

For the compound `O=C(CCCCCCC(=O)N/N=C/[C@@H](O)[C@H](O)[C@H](O)CO)NO`, the cytotoxicity call was “inactive”.

Take `C=CCOC(=O)[C@@H]1[C@H]2C(=O)O[C@H](c3ccccc3)[C@H](c3ccccc3)N2[C@H](c2ccc(OCCOC(=O)[C@H]3C[C@H]4C(=O)NCC(=O)N4[C@H]3c3ccc(O)cc3)cc2)[C@@]12C(=O)Nc1ccccc12`: the cytotoxicity call was “inactive”.

As to `C[C@@H]1CN([C@H](C)CO)C(=O)c2cccc(NC(=O)c3nc4ccccc4s3)c2O[C@H]1CN(C)C(=O)Nc1ccc(F)cc1`, the cytotoxicity call was “inactive”.

`COc1cccc(NC(=O)N[C@@H]2CC[C@H](CC(=O)N3CCN(C)CC3)O[C@H]2CO)c1`: the cytotoxicity call was “inactive”.

Consider `C[C@H](CO)N1C[C@H](C)[C@@H](CN(C)Cc2ccc(-c3ccccc3)cc2)Oc2ccc(NC(=O)Nc3ccc(C(F)(F)F)cc3)cc2C1=O`, for which the cytotoxicity call is “inactive”.

With `CCc1nc2ccc(C(=O)Nc3cc(-c4ccccc4)ccc3OC)cn2c1N(C)C(=O)Cc1ccccc1`, the cytotoxicity call is “inactive”.

With `COc1ccc(S(=O)(=O)Nc2ccc3c(c2)CC(=O)N([C@@H](C)CO)C[C@@H](C)[C@@H](CN(C)CC2CC2)O3)cc1`, the cytotoxicity call is “inactive”.

In the case of `COc1ccc(S(=O)(=O)N[C@@H]2C=C[C@@H](CC(=O)N3CCN(c4ccccc4)CC3)O[C@H]2CO)cc1`, the cytotoxicity call was “inactive”.

Turning to `C[C@H]1CCCCO[C@@H](CN(C)Cc2ccc(C(F)(F)F)cc2)[C@@H](C)CN([C@@H](C)CO)C(=O)c2cc(NC(=O)Nc3ccc4c(c3)OCO4)ccc2O1`, the cytotoxicity call was “inactive”.

For `O=c1nc(NCc2ccco2)cc[nH]1`, the cytotoxicity call was “inactive”.

Regarding `Cc1noc(C)c1S(=O)(=O)N(C)C[C@H]1Oc2c(NC(=O)c3cnccn3)cccc2C(=O)N([C@H](C)CO)C[C@H]1C`, the cytotoxicity call was “inactive”.

Consider `Cc1ccc2c(N)[nH]nc2n1`, for which the cytotoxicity call is “inactive”.

Consider `COc1ccc(S(=O)(=O)N(C)C[C@@H]2Oc3ccc(NC(=O)CCCN(C)C)cc3CC(=O)N([C@H](C)CO)C[C@@H]2C)cc1`, for which the cytotoxicity call was “inactive”.

In the case of `CO/N=C1\C[C@]2(C[C@@H]3C[C@@H](C/C=C(\C)C[C@@H](C)/C=C/C=C4\CO[C@@H]5[C@H](O)C(C)=C[C@@H](C(=O)O3)[C@]45O)O2)O[C@H](/C(C)=C/C(C)C)[C@H]1C`, the cytotoxicity call was “active”.

In the case of `CC(C)NC(=O)N(C)C[C@H]1Oc2ccc(NS(=O)(=O)c3ccc(F)cc3)cc2CC(=O)N([C@@H](C)CO)C[C@@H]1C`, the cytotoxicity call is “inactive”.

For `C[C@@H]1CN([C@H](C)CO)C(=O)Cc2cc(NS(=O)(=O)c3ccccc3)ccc2O[C@@H]1CN(C)S(C)(=O)=O`, the cytotoxicity call is “inactive”.

Turning to `COCC(=O)Nc1ccc2c(c1)OC[C@H](C)N(C(=O)Cc1cccnc1)C[C@@H](C)[C@H](OC)CN(C)C2=O`, the cytotoxicity call was “inactive”.

On to `CN(C)Cc1c(C(=O)N/N=C/c2ccncc2)nnn1-c1nonc1N`, for which the cytotoxicity call was “active”.

Consider `C[C@@H]1CN([C@H](C)CO)C(=O)c2cc(NC(=O)Nc3ccc4c(c3)OCO4)ccc2O[C@@H](C)CCCCO[C@@H]1CN(C)S(=O)(=O)c1ccc(F)cc1`, for which the cytotoxicity call is “inactive”.

For the compound `COc1ccc(S(=O)(=O)N(C)C[C@H]2OCCCC[C@H](C)Oc3ccc(NS(=O)(=O)c4ccc(Cl)cc4)cc3C(=O)N([C@H](C)CO)C[C@H]2C)cc1`, the cytotoxicity call is “active”.

For the compound `Cn1c(=O)cc(N2CCCC(N)C2)n(Cc2ccccc2C#N)c1=O.O=C(O)c1ccccc1` (stereo not drawn), the cytotoxicity call is “active”.

Consider `C[C@@H]1CN([C@H](C)CO)C(=O)c2cc(NC(=O)CCC(F)(F)F)ccc2O[C@@H]1CN(C)Cc1ccc(Oc2ccccc2)cc1`, for which the cytotoxicity call is “inactive”.

Turning to `CO[C@@H]1CN(C)C(=O)c2cc(NS(=O)(=O)CC(F)(F)F)ccc2OC[C@H](C)N(Cc2cccnc2)C[C@@H]1C`, the cytotoxicity call is “inactive”.

Turning to `CC(C)NC(=O)N(C)C[C@H]1Oc2ccc(NC(=O)Cn3cnnn3)cc2CC(=O)N([C@H](C)CO)C[C@H]1C`, the cytotoxicity call was “inactive”.

On to `COc1ccc(CN(C)C[C@H]2Oc3c(NC(=O)Nc4cccc5ccccc45)cccc3C(=O)N([C@H](C)CO)C[C@H]2C)cc1`, for which the cytotoxicity call was “inactive”.

On to `C[C@H]1CN([C@@H](C)CO)C(=O)c2cc(NS(=O)(=O)c3cn(C)cn3)ccc2O[C@@H]1CN(C)S(=O)(=O)c1ccc(Cl)cc1`, for which the cytotoxicity call was “inactive”.

On to `C[C@@H]1CN([C@H](C)CO)C(=O)c2cccc(NC(=O)Nc3cccc4ccccc34)c2O[C@@H]1CN(C)C(=O)NC1CCCCC1`, for which the cytotoxicity call is “inactive”.
